{"source": "PubChem BioAssay (NCI)", "note": "This is part of a sample that, as a whole, favours compounds with a hit. Of some 83,000 tested, about 20% had one in any assay.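 Plates (96-well) were seeded with cells, treated with compound at one concentration, and incubated for 48 hours before percent growth was determined.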 Values without a mark were called inactive. Activity calls are given as the source filed them. How the source made its calls: active means growth percent below 10; inactive means the rest."}
{"tested_on": "HCT-116 colon", "test": "NCI-60 one-dose screen, 48 h (100 = growth as untreated, 0 = no growth, -100 = all killed)", "conditions": "10 µM unless noted"}
{"smiles": "C=C(C)[C@@H]1CC[C@]2(COC(=O)c3cccnc3)CC[C@]3(C)[C@H](CC[C@@H]4[C@@]5(C)CCCN(C(=O)c6cccnc6)C(C)(C)[C@@H]5CC[C@]43C)[C@@H]12", "growth": "28.1%"}
{"smiles": "C=C1C(=O)O[C@H]2[C@H]1CC/C(CNC(=O)/C=C/c1cc(OC)c(OC)c(OC)c1)=C\\CC[C@@]1(C)O[C@@H]21", "growth": "-65.6% (active)"}
{"smiles": "O=S(=O)(c1ccc(NCSc2nc3ccccc3s2)cc1)c1ccc(NCSc2nc3ccccc3s2)cc1", "growth": "86.5%"}
{"smiles": "COc1ccc(S(=O)(=O)Oc2ccc(-c3sc4cc(OS(=O)(=O)c5ccc(OC)cc5)ccc4c3C(=O)c3ccc(OCCN4CCCCC4)cc3)cc2)cc1", "growth": "98.8%"}
{"smiles": "Nc1nc(N)c2c(n1)NC(c1cccc(Nc3ccnc4cc(C(F)(F)F)ccc34)c1)CC(c1ccc(Cl)cc1)=N2", "note": "(stereo not given)", "growth": "15.1%"}
{"smiles": "COC(=O)[C@H]1Cc2c([nH]c3ccccc23)[C@H](c2ccc3c(c2)OCO3)N1", "growth": "97.6%"}
{"smiles": "[2H]C([2H])([2H])Oc1c(F)cccc1/C=C/C(=O)/C=C(O)/C=C/c1cccc(F)c1OC([2H])([2H])[2H]", "growth": "84.1%"}
{"smiles": "C=C(C)[C@@H]1CCC[C@]2(C(=O)OC)CC[C@]3(C)[C@@H](CC[C@@H]4[C@@]5(C)CCCNC(C)(C)[C@@H]5CC[C@]43C)[C@@H]12", "growth": "93.3%"}
{"smiles": "O=C(Nc1ncc(Cc2ccccc2)s1)c1ccc2c(c1)OCCO2", "growth": "9.23% (active)"}
{"smiles": "COc1ccc(-c2cc(-c3ccc(Nc4nc(Nc5ccc(Cl)cc5)nc(Nc5ccc(Cl)cc5)n4)cc3)no2)cc1", "growth": "53.3%"}
{"smiles": "CNC(=O)c1cc(Oc2ccc3nc(NC(=O)NC(C)C)sc3c2)ccn1", "growth": "57.7%"}
{"smiles": "O=C1NCCS(=O)(=O)/C1=C\\C=C\\c1cccc(C(F)(F)F)c1", "growth": "-41.8% (active)"}
{"smiles": "NCCNc1ccc([N+](=O)[O-])cc1", "growth": "98.8%"}
{"smiles": "Clc1ccc2c(NCCCn3cnc4c(N5CCCC5)nc(Cl)nc43)ccnc2c1", "growth": "93.4%"}
{"smiles": "O=C(/C=C/c1ccc(Cl)cc1)c1ccc(Nc2ccnc3cc(Cl)ccc23)cc1", "growth": "16.9%"}
{"smiles": "Oc1c(Cl)cc(Cl)c2ccc(CN3CCNCC3)nc12", "growth": "32.6%"}
{"smiles": "O=C1c2ccccc2C(=O)c2cc(Cn3c[n+](Cc4ccc5ccccc5c4)c4ccccc43)ccc21", "growth": "41.2%"}
{"smiles": "CC(C)(C#N)c1cc(C(=O)Nc2cc(Nc3ncccc3-c3ncnc4nc[nH]c34)ccc2F)cc(C(F)(F)F)c1", "growth": "15.4%"}
{"smiles": "CC(C)n1cc(C2=C(c3cccc4ccccc34)C(=O)NC2=O)c2cc(Br)ccc21", "growth": "35.4%"}
{"smiles": "O=CN1N=C(c2cccc(Nc3ccncc3)c2)CC1c1ccc2c(c1)OCO2", "note": "(stereo not given)", "growth": "83.1%"}
{"smiles": "CC(=O)Cc1nsc(NC(=O)c2cc(-c3cc(Cl)ccc3Cl)oc2C)n1", "growth": "95.8%"}
{"smiles": "O=C(O)COc1ccc(F)cc1", "growth": "103%"}
{"smiles": "CC(Cc1cccc2ccccc12)C(N)=O", "note": "(stereo not given)", "growth": "106%"}
{"smiles": "NC(=N\\N=C/c1ccc(Cl)cc1Cl)/C(N)=N\\N=C/c1ccc(Cl)cc1Cl", "growth": "21.9%"}
{"smiles": "CCOC(=O)CC1C(CNC(=O)NC)OC(n2cnc3c(NC(=O)Nc4ccccc4)ncnc32)C1O[Si](C)(C)C(C)(C)C", "note": "(stereo not given)", "growth": "16.7%"}
{"smiles": "CCc1ccc(Cc2cnc(NC(=O)c3cc(C)oc3C)s2)cc1", "growth": "20.4%"}
{"smiles": "CNc1nc2ncc(-c3c(C)noc3C)cc2n1Cc1ccccc1", "growth": "26%"}
{"smiles": "CCCCC1=C(Br)C(=O)c2ncccc2C1=O", "growth": "62.6%"}
{"smiles": "Cc1ccc2nc(/C=C/c3ccc(N(C)C)cc3)cc(C)c2c1", "growth": "22.8%"}
{"smiles": "CCN(CC)c1ccc(/C=N/NC(=O)c2ccccc2Nc2ccnc(C(F)(F)F)c2)c(O)c1", "growth": "27.7%"}
{"smiles": "COc1cc2ncnc(Nc3ccc(S(=O)(=O)Nc4cc(C)on4)cc3)c2cc1OCCCN1CCOCC1", "growth": "102%"}
{"smiles": "COc1ccc(-c2cc(-c3ccc(N(C)C)cc3)nc(NC(=O)c3cccnc3)n2)cc1", "growth": "102%"}
{"smiles": "CC(=O)/C(Br)=C/c1ccc(Br)o1", "growth": "-66.2% (active)"}
{"smiles": "N#CC1=C(N)Oc2c(ccc3cccnc23)C1c1ccccc1", "note": "(stereo not given)", "growth": "22.2%"}
{"smiles": "CCCS(=O)(=O)Nc1cccc(Nc2ncnc3cc(NC(=O)CCl)ccc23)c1Cl", "growth": "-27.9% (active)"}
{"smiles": "COC(=O)c1nc(-c2ccc(C)cc2)oc1N1CCOCC1", "growth": "97.8%"}
{"smiles": "Cc1ccc(S(=O)(=O)N(CCC(=O)O)c2ccccc2)cc1", "growth": "95.1%"}
{"smiles": "Nc1ncc(-c2ccc3ncnc(N4CCc5cc(F)c(Cl)cc54)c3c2)cc1C(F)(F)F", "growth": "21.3%"}
{"smiles": "OC1CSSC1Cn1cnc2c(Nc3ccc(F)c(Cl)c3)ncnc21", "note": "(stereo not given)", "growth": "74.7%"}
{"smiles": "COc1cc2c(c(OC)c1OC)C(=O)CC(c1cccc(C(=O)Nc3ccc(Br)cc3)c1)O2", "note": "(stereo not given)", "growth": "46.6%"}
